Assay results taken from PubChem BioAssay.
Unmarked numbers belong to inactive results.

Test: basal S. cerevisiae growth modulation, no modifier, primary screen, OD600, strain BY4716, 24 h, basal condition (AID 1173)
Settings: OD600, 24 h, higher = more signal, called active from +8 up or from −8 down

Compound | z-score
CCC[C@@H]1C=C(C(=O)OCC)[C@H](c2ccccc2)N1S(=O)(=O)c1ccc(C)cc1 | 1.53
COCC(=C=CC[C@@H](O)c1cccc(OCCO)c1)C[C@@H](O)COCc1ccccc1 | -0.353
CC(C)[C@@H](C(=O)O)n1cc(-c2ccccc2)nn1 | -0.291
CN(C)CCCCNC(=O)[C@H]1C[C@H]2C(=O)NCC(=O)N2[C@H]1c1cccc(OCCO)c1 | 0.425
[N-]=[N+]=NCc1ccccc1C[C@]1(C(=O)N2CCOCC2)N=C(c2ccc(OCCCO)cc2)O[C@H]1c1ccccc1CN=[N+]=[N-] | 1.06
C=CCNC(=O)[C@@H]1[C@H]2C(=O)O[C@H](c3ccccc3)[C@H](c3ccccc3)N2[C@H](c2ccccc2OCCO)[C@@]12C(=O)N(C(=O)OCCOC)c1ccc(C#CCCO)cc12 | 0.858
CC(C)=CCN(C(=O)C#Cc1ccccc1)[C@H](CO)c1ccccc1 | -0.192
Cc1ccccc1C(O)C1C=CC2C(=O)N(c3ccccc3)C(=O)C2N1Nc1ccccc1F (stereo unspecified) | -0.822
C=CC[C@]1(C(=O)NCc2ccccc2)COC(c2ccc(OCCCO)cc2)=N1 | -1.92
C=C(/C(=C/C[C@@H](OC(C)=O)c1ccccc1OCCO)c1cc(C(=O)OC)ccc1OC)C(C)C | -1.18
CCCC=C(CCC)[C@@H](NS(=O)(=O)c1ccc(Cl)cc1)c1ccccc1 | 0.733

Test: MM1S myeloma cell viability, profiling panel, resazurin fluorescence, basal, 24 h, PK04 Diversity Set (AID 1174);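 further: MM1S multiple myeloma cell line; test concentration not given here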
Settings: higher = more signal, called active from +8 up or from −8 down

Compound | z-score
CCCCC(O)C1C=CC2C(=O)N(C)C(=O)C2N1Nc1ccccc1 (stereo unspecified) | -1.39
O=C1C2C=CC(C(O)c3cccs3)N(Nc3ccccc3)C2C(=O)N1c1ccccc1 (stereo unspecified) | -0.334
COC(=O)[C@@]1(Cc2ccccc2)[C@@H]2[C@@H](CC(=O)[C@H]2CC(=O)C(=O)N(C)C)CN1C(=O)c1ccccc1 | -1.18
CC=CC(O)C1C=CC2C(=O)N(C)C(=O)C2N1NC(=O)OC(C)(C)C (stereo unspecified) | -0.524
CN(C)C(=O)[C@]1(Cc2ccccc2)N=C(c2ccc(OCCCO)cc2)O[C@@H]1c1ccccc1 | 0.324
C=CCC(OC(C)=O)[C@@H]1[C@@H](N(Cc2cccc3ccccc23)C(=O)c2ccc(-c3ccccc3)cc2)c2cc(OCCCO)ccc2N1C(=O)c1ccc2ccccc2n1 (stereo partly specified) | 0.623
C=CCC(OC(C)=O)[C@@H]1[C@@H](N(Cc2ccc(-c3ccccc3)cc2)C(=O)c2ccc(-c3ccccc3)cc2)c2cc(OCCCO)ccc2N1C(=O)c1ccc2ccccc2n1 (stereo partly specified) | 1.3
NC(=O)NCC#Cc1ccc2c(c1)[C@]1(C(=O)N2)[C@H](C(=O)N2CCCCCCC2)[C@H]2C(=O)O[C@H](c3ccccc3)[C@H](c3ccccc3)N2[C@@H]1c1ccc(O)cc1 | 0.678
C=CCC(OC(C)=O)[C@@H]1[C@@H](N(Cc2ccc(-c3cccc(C(F)(F)F)c3)o2)C(=O)Cc2ccc(F)cc2)c2cc(OCCCO)ccc2N1C(=O)c1ccc2ccccc2c1 (stereo partly specified) | 0.81
O=C1C2C=CC(C(O)c3ccc([N+](=O)[O-])cc3)N(Nc3ccccc3)C2C(=O)N1c1ccccc1 (stereo unspecified) | -0.952
O=C1c2ccccc2[C@@]2(Cc3ccccc3N(Cc3ccccc3)C2=O)[C@H](c2ccc(CO)cc2)N1Cc1ccccc1 | -0.851
CCOC(=O)C[C@H]1[C@H](OC(=O)Cc2ccc3c(c2)OCO3)[C@@H](NC(=O)c2ccccc2)c2cc(OCCCO)ccc2N1C(=O)Cc1ccc(OC)cc1 | -0.234
CCOC(=O)C[C@H]1[C@H](OC(=O)c2ccc(-c3ccccc3)cc2)[C@@H](NC(=O)CC(C)C)c2cc(OCCCO)ccc2N1C(=O)Cc1ccc(OC)cc1 | -0.38
CC(C)CNC(=O)[C@@H]1c2ccccc2C(=O)N(C2Cc3ccccc3C2)[C@H]1c1ccc(CO)cc1 | 0.76
C=C(COC)C(=O)CC[C@@H](OC(C)=O)c1ccc(OCCO)cc1 | -0.487
COCCOC(=O)N1C(=O)[C@@]2(c3cc(C#CC4(O)CCCCCC4)ccc31)[C@H](c1ccc(OCCO)cc1)N1[C@H](c3ccccc3)[C@H](c3ccccc3)OC(=O)[C@H]1[C@@H]2C(=O)N1CCCCCCC1 | -0.418
[N-]=[N+]=NCc1ccccc1C[C@]1(C(=O)O)COC(c2ccc(OCCCO)cc2)=N1 | -0.591
N[C@@H](Cc1ccccc1)Cn1cc(C2(O)CCCCC2)nn1 | -0.156

Compound | z-score
Cc1ccc(F)cc1S(=O)(=O)N[C@@H]1CCN(Cc2ccc3[nH]ccc3c2)C1 | -0.946
COCCOC(=O)N1C(=O)[C@@]2(c3cc(C#CC4=CCCCC4)ccc31)[C@H](c1ccccc1OCCO)N1[C@H](c3ccccc3)[C@H](c3ccccc3)OC(=O)[C@H]1[C@@H]2C(N)=O | -2.78
CC1(C)OC[C@@]23C=C(Br)[C@@H](C[C@H]12)[C@@]1(CO1)C3=O | 0.0059
CN1C(=O)C2C=CC(C(O)c3ccc(-c4ccccc4)s3)N(Nc3ccccc3)C2C1=O (stereo unspecified) | -1.03
C=C(COC)/C(=C/C[C@H](OC(=O)c1ccncc1)c1ccc(OCCO)cc1)c1cc(C(=O)OC)ccc1OC | -0.163
COCCn1c(C(=O)N2CCCC2)cc2c1C[C@H]1CN(C(=O)c3ccccc3)[C@@](Cc3ccccc3)(C(=O)OC)[C@@H]21 | -0.738
CCC[C@@H]1C=C(C(=O)OCC)[C@H](c2ccccc2)N1S(=O)(=O)c1ccc(C)cc1 | -0.37
COCC(=C=CC[C@@H](O)c1cccc(OCCO)c1)C[C@@H](O)COCc1ccccc1 | 0.629
CC(C)[C@@H](C(=O)O)n1cc(-c2ccccc2)nn1 | -0.372
CN(C)CCCCNC(=O)[C@H]1C[C@H]2C(=O)NCC(=O)N2[C@H]1c1cccc(OCCO)c1 | 1.59
[N-]=[N+]=NCc1ccccc1C[C@]1(C(=O)N2CCOCC2)N=C(c2ccc(OCCCO)cc2)O[C@H]1c1ccccc1CN=[N+]=[N-] | -0.481
C=CCNC(=O)[C@@H]1[C@H]2C(=O)O[C@H](c3ccccc3)[C@H](c3ccccc3)N2[C@H](c2ccccc2OCCO)[C@@]12C(=O)N(C(=O)OCCOC)c1ccc(C#CCCO)cc12 | -1.02
CC(C)=CCN(C(=O)C#Cc1ccccc1)[C@H](CO)c1ccccc1 | -5.79
Cc1ccccc1C(O)C1C=CC2C(=O)N(c3ccccc3)C(=O)C2N1Nc1ccccc1F (stereo unspecified) | -1.08
C=CC[C@]1(C(=O)NCc2ccccc2)COC(c2ccc(OCCCO)cc2)=N1 | -1.4
C=C(/C(=C/C[C@@H](OC(C)=O)c1ccccc1OCCO)c1cc(C(=O)OC)ccc1OC)C(C)C | -0.296
CCCC=C(CCC)[C@@H](NS(=O)(=O)c1ccc(Cl)cc1)c1ccccc1 | 0.604
